Measurements from ChEMBL document CHEMBL4513216, “Probing the Open Global Health Chemical Diversity Library for Multistage-Active Starting Points for Next-Generation Antimalarials” (ACS Infect Dis, 2020).
Screen size: about 69,000 compounds; about 8,600 (12%) showed an effect of 50% or more. Only a selection was taken, and strong results are over-represented in it overall.

What follows are molecules tested on Plasmodium berghei (assay: Screen against P. berghei liver stage (PbLuc), transformed with Luciferase, at 10uM). Conditions: tested at 10 uM.
Type: functional, HepG2
`C[C@H]1C[C@H]2CN(S(=O)(=O)c3ccc(F)cc3)CC[C@H]2O1` showed an INHIBITION of -7.28%.
In the case of `COc1ccccc1OC1(C(=O)O)CCN(c2nc(C)cnc2C)CC1`, the INHIBITION was 56.5%.
`CSc1ccccc1CN1C[C@H]2C(=O)N(CC3CC3)C[C@@]2(C(=O)O)C1` showed an INHIBITION of -26.9%.
`CSCC(C)(O)CNS(=O)(=O)c1ccc(Br)cc1` (centres undefined) showed an INHIBITION of -23.5%.
With `Cc1nc(N2CCN(C(=O)c3ccco3)CC2)c2c(n1)c(C)nn2C` the INHIBITION was 7.66%.
For `COc1ccc2c(OCC(=O)NCC(F)(F)F)ccnc2c1`, the INHIBITION was -121%.
`Cc1noc(C)c1-c1nc(C2CCCN(C(=O)CCN)C2)ccc1CO` (centres undefined) gave an INHIBITION of -10.2%.
`Cc1c(CN2CCCC2(C)C(=O)NC2CCCC2)cnn1C` (centres undefined) was tested, and the INHIBITION was 1.62%.
Molecule `CC(NC(=O)Nc1ccc(-n2cncn2)cc1)C(=O)NC(C)(C)C` (centres undefined) has an INHIBITION of 41.4%.
In the case of `Cc1cc(C(=O)N(C)Cc2cccs2)nc(N2CCCCC2)n1`, the INHIBITION was 52.4%.
With `N#Cc1cccnc1NCc1ccc(S(=O)(=O)NC2CC2)cc1` the INHIBITION was -15.2%.
With `O=C(Cc1csc(-c2ccccc2F)n1)NCc1ccc(C(=O)O)cc1` the INHIBITION was 2.61%.
`O=C(NS(=O)(=O)c1ccccc1Cl)c1cccc2c1OCCO2` showed an INHIBITION of 49%.
In the case of `CCC(C)N1C(=O)c2ccc(C(=O)NCCc3c[nH]cn3)cc2C1=O` (centres undefined), the INHIBITION was 53.2%.
Work on `CN(C)C(=O)CN1CCO[C@H]2CN(Cc3ccoc3)C[C@H]21` yielded an INHIBITION of 31.2%.
For `Cc1ccccc1C(=O)N1C[C@@H]2OCCN(c3ncccn3)[C@@H]2C1`, the INHIBITION was -2.35%.
In the case of `COc1ccccc1OCC(=O)NCC(C)(O)C1CC1` (centres undefined), the INHIBITION was -3.51%.
`NCC1Cc2cc(Oc3cc(F)c(CN4CCCC4)c(F)c3)ccc2O1` (centres undefined) showed an INHIBITION of 74%.
Molecule `COCCN1CCC(c2ncc(C(=O)N3CCOCC3)c(C)n2)CC1` has an INHIBITION of -2.09%.
For `Cc1ccc(CNC(=O)c2ccc(F)cc2)o1`, the INHIBITION was 0.868%.
Work on `CCc1ncc(CN(CCc2ccccc2)Cc2cccs2)cn1` yielded an INHIBITION of 45.1%.
For `CC(NCc1cnc(C2CCC2)s1)c1ccc(-n2cncn2)cc1` (centres undefined), the INHIBITION was 61.4%.
For `CC(=O)NC1CCCN(c2ccc(C#N)cc2C(F)(F)F)C1` (centres undefined), the INHIBITION was -17.9%.
`COc1cc(N2CC[C@H](O)[C@@H]2Cc2cnn(C)c2)ncn1` gave an INHIBITION of 22.7%.
Work on `CC(C)C1CN(C(=O)c2cccs2)CCS1` (centres undefined) yielded an INHIBITION of 29.5%.
`CN(Cc1ccncc1)C1CCC[C@@H]2CN(c3ncccn3)C[C@H]12` (some centres undefined) gave an INHIBITION of -22.7%.
With `C=Cn1ncc(CN2CCc3nc(-c4ccncc4)nc(O)c3C2)c1C` the INHIBITION was 17.1%.
Work on `CN(C)c1ncc(C(=O)N2C[C@H]3CC(Oc4ccccc4)C[C@H]3C2)cn1` (some centres undefined) yielded an INHIBITION of 2.35%.
For `Cc1cnn(C2(C(=O)O)CCN(Cc3oc4ccccc4c3C)CC2)c1`, the INHIBITION was -0.613%.
In the case of `Cc1noc(C)c1C(=O)N1CCCN(Cc2nccn2C(C)C)CC1`, the INHIBITION was 4.1%.
With `COc1cc(N2CCC3(CC2)CN(CCO)c2ccccc23)ncn1` the INHIBITION was 93.1%.
Work on `CN(C)CC1CN(CCOc2cccc(C#N)c2)CCO1` (centres undefined) yielded an INHIBITION of 41.4%.
In the case of `O=S(=O)(NCC1CCN(c2cnccn2)CC1)c1ccc(F)c(Cl)c1`, the INHIBITION was -54.5%.
With `COC(=O)CC1CCCCN1CC(=O)NCCc1ccc(F)cc1` (centres undefined) the INHIBITION was 38.5%.
Molecule `CCCc1cc(C(=O)N(Cc2cccnc2)C2CCCCC2)[nH]n1` has an INHIBITION of -9.87%.
In the case of `c1coc(-c2noc(CN3CCc4cncnc4C3)n2)c1`, the INHIBITION was 26.43%.
For `Cc1nccn1-c1ccc(NS(=O)(=O)c2cnn(C)c2)cn1`, the INHIBITION was 4.95%.
Molecule `Cc1cc(F)ccc1S(=O)(=O)NCc1[nH]ncc1Br` has an INHIBITION of -3.14%.
`Cc1nc(-c2nnc[nH]2)sc1C(=O)N1CCCC1Cn1cccn1` (centres undefined) gave an INHIBITION of -1.45%.
`Cc1cc(C)c(CNC(=O)N2CCCC2c2ccc(F)cc2)c(=O)[nH]1` (centres undefined) showed an INHIBITION of 34.7%.
`CCC(NC(=O)C1CCN(S(C)(=O)=O)CC1)c1ccc(OC)cc1` (centres undefined) was tested, and the INHIBITION was 73.6%.
`Cc1ccc(CN2CCO[C@H]3[C@H](OCc4cccnc4)CC[C@@H]32)o1` gave an INHIBITION of 56.4%.
`Cc1cnn(CC2CCCCN2CCCS(=O)(=O)N(C)C)c1` (centres undefined) was tested, and the INHIBITION was 13.3%.
`Cc1cc(=O)c(C(=O)N2CCCCC2c2ccc(F)cc2)c[nH]1` (centres undefined) gave an INHIBITION of -4.37%.
Work on `CSCC(C)(O)CNC(=O)c1cc(Br)ccc1Cl` (centres undefined) yielded an INHIBITION of 55.4%.
With `CC(C)n1nc(CN2CCCCC2)c2c1CN(C(=O)c1ccno1)C2` the INHIBITION was 26.5%.
`Cc1cc(NC(=O)CN2CCn3c(nnc3C(C)C)C2)on1` was tested, and the INHIBITION was -0.219%.
`CC(C)(CO)Nc1cc(-c2ccccc2)ncn1` was tested, and the INHIBITION was 29.3%.
`CN1CCN(C)C(c2nnc3ccc(C(=O)N4CCOCC4)cn23)C1` (centres undefined) was tested, and the INHIBITION was 8.03%.
With `Cc1csc2cc(C(=O)NC3CC3)cnc12` the INHIBITION was -82.4%.
`CC(C)c1nc(CSc2nnc(-c3cccs3)n2CC(N)=O)no1` showed an INHIBITION of -49.7%.
For `Cc1nc(N2CCN3CCCCC3C2)nc2cc(S(C)(=O)=O)ccc12` (centres undefined), the INHIBITION was 20.6%.
`CCOC(=O)N1CCC(NC(=O)Nc2cccnc2OCC)CC1` showed an INHIBITION of -35.7%.
`CN(CC1CCN(c2ccccc2)C1)c1ccc(Cn2ccnc2)cn1` (centres undefined) gave an INHIBITION of 74.9%.
Work on `O=C(CC1CC1)NC[C@]12COC[C@H]1CN(c1ncccn1)C2` yielded an INHIBITION of 88%.
`Cc1ccc(SC2CCCC2)c(C(=O)NCCO)c1` showed an INHIBITION of 90.7%.
`O=C1CC2(CCN(CC3CC3)C2)CN1c1ccc2c(c1)OCO2` (centres undefined) was tested, and the INHIBITION was 25%.
Molecule `Cc1cccc(CN2CC3(CCN(C(=O)N(C)C)CC3)OCC2=O)n1` has an INHIBITION of 30.3%.
In the case of `COc1nccnc1N1CCCC2(C1)C(=O)N(C)c1ccccc12` (centres undefined), the INHIBITION was -60.7%.
`Cc1ccc(-c2nc(C(=O)N(C)C3CCN(C)CC3)cs2)c(C)c1` gave an INHIBITION of 27.7%.
In the case of `CN(Cc1cccc(-n2cccn2)c1)Cc1cccs1`, the INHIBITION was -29%.
With `CCc1nc(C)c(C(=O)NCCNC(=O)Cc2cccc(F)c2)s1` the INHIBITION was -27.9%.
With `Cc1nc(C)n(CC2CCCN2Cc2nc(-c3ccco3)no2)n1` (centres undefined) the INHIBITION was 29.645%.
Work on `O=C(CCO)N[C@H]1CN(CC2CCC2)C[C@@H]1c1ccccc1` yielded an INHIBITION of -13.1%.
